Laboratory results reported in PubChem BioAssay (NCATS).
Where “and” joins values, the source holds several entries; their conditions need not be identical. Identical values can stand only once. A number with no mark means an inactive call. Records with an inconclusive call do not appear. Calls of active or inactive are those of the source. Unless noted, calls follow the shape of the dose curve; as a rule, active = well fitted curve in the direction sought with a large enough effect; inconclusive = small, poorly fitted or top-dose-only effect, or another doubt; inactive = no such curve, though single readings can be large; an effect the other way counts as inactive or inconclusive.

How the values were obtained:
Tov112D = assay: Primary qHTS to identify gynecologic anti-cancer compounds using libraries of approved drugs and bioactive compounds (AID 1345084); settings: Gynecologic cancer cell panel viability, ATPlite luminescence, 48 h; series mostly up to 57.5 µM; also: nearly all actives have a fitted effect of over 55% in size; also: potency is read from the fitted curve at half-maximal effect
In short: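 Luminescence from the ATPlite ATP-monitoring reagent indicates viable cell number; lower signal means cytotoxicity. Cells received compound 16 h after seeding and were exposed for 48 h across five concentrations.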

astro = assay: Drug repurposing screens with cells derived from glioblastoma tumor samples (AID 1345199); settings: viability, ATP luminescence, 48 h; series mostly up to 45.9 µM; also: nearly all actives have a fitted effect of over 40% in size; also: potency is read from the fitted curve at half-maximal effect; as to activity, negative = cell killing: % is scaled to controls: 0 for no effect and ±100 for the full control effect
In short: (§1)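 Four patient lines of CD133+ GBM neurospheres were screened at several concentrations; hits were retested in those lines plus three slower-growing GBM lines, using 48-hour treatment and ATP-based viability.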

[1] = as above; settings: GBM patient neurospheres viability, ATP luminescence, 48 h
In short: as §1

[2] = qHTS assay to identify inhibitors of the type 1 interferon - major histocompatibility complex class I in skeletal muscle: Counter screen cell viability and HiBit confirmation (AID 1347412); settings: iHSKM muscle cells + IFN-b, HiBiT or CellTiter-Glo, 24 h; Potency: HiBiT; Viability, at 45.9 µM (top of the series); also: % is scaled to controls: 0 for no effect and ±100 for the full control effect; nearly all actives have a fitted effect of over 60% in size
In short: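 Myoblasts (C25cl48, HLA-B HiBiT) seeded in medium without dexamethasone, IFN-b 4 ng/ml added except unstimulated columns; 1 hr later compounds pinned (12-pt 1:3, top 46 uM final). Incubated 24 hrs, lysed 10 min, luminescence measured.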

[3] = target: Nuclear receptor subfamily 1 group I member 2 (Rattus norvegicus) (UniProt Q9R1A7); assay: qHTS assay for small molecule activators of the rat pregnane X receptor (rPXR) signaling pathway (AID 651751; call rule not given here; also: 0% is about no effect); settings: rPXR reporter cells, luciferase (One-Glo), 24 h
Chain of Nuclear receptor subfamily 1 group I member 2 (Rattus norvegicus) (Q9R1A7 whole entry, looked up): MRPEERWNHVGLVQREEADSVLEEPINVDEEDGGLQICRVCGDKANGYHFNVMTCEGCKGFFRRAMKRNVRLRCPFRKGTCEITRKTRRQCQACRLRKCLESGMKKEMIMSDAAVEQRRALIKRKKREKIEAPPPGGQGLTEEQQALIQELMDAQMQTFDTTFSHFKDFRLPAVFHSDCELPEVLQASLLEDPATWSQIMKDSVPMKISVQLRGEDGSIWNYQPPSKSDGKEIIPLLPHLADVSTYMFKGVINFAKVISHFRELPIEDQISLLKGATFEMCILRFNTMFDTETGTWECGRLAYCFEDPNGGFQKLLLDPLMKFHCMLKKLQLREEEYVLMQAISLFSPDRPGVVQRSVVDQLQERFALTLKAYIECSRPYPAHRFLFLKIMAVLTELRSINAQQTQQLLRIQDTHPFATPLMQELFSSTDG

[4] = qHTS assay for small molecule activators of the human pregnane X receptor (PXR) signaling pathway (AID 720659; call rule not given here; also: 0% is about no effect); settings: DPX-2 HepG2 CYP3A4-luciferase, 24 h; series mostly up to 92.3 µM
[5] = at 45.9 µM (top of the series), tumour line B
[6] = at 45.9 µM (top of the series), tumour line D
[7] = at 46 µM (top of the series), tumour line A
[8] = at 46.1 µM (top of the series), tumour line C

For `CC[N+]1(CC)CCC(=C(c2ccccc2)c2ccccc2)C1C` (centres undefined), the Potency (Tov112D) was “inactive” and the Potency (astro) was “inactive”.
For `C[N+](C)(C)CCO`, the activity, negative = cell killing [1, 5] was -20.6% and -4.58%, the activity, negative = cell killing [1, 6] was -15.3% and -5.56% and the activity, negative = cell killing [1, 7] was -28.3% and -25.4%. The activity, negative = cell killing [1, 8] was 20.9% and 13.7% and the Potency (astro) was “inactive”.
With `CC(C)C[C@H](NC(=O)CNC(=O)[C@H](Cc1ccc(O)cc1)NC(=O)[C@H](CO)NC(=O)[C@H](Cc1c[nH]c2ccccc12)NC(=O)[C@H](Cc1cnc[nH]1)NC(=O)[C@@H]1CCC(=O)N1)C(=O)N[C@@H](CCCN=C(N)N)C(=O)N1CCC[C@H]1C(=O)NCC(N)=O` (stereo in doubt) the activity, negative = cell killing [1, 5] was -6.26%, the activity, negative = cell killing [1, 6] was 6.77% and the activity, negative = cell killing [1, 7] was -26%. The activity, negative = cell killing [1, 8] was -6.29% and the Potency (astro) was “inactive”.
With `O=C1NCCN1CCN1CCC(c2cn(-c3ccc(F)cc3)c3ccc(Cl)cc23)CC1` the Potency (astro) was 17.8 µM (active).
In the case of `CC(C)(C)CC(=O)OCC(=O)[C@@]1(O)CC[C@H]2[C@@H]3CCC4=CC(=O)C=C[C@]4(C)[C@H]3[C@@H](O)C[C@@]21C`, the Potency (Tov112D) is reported as “inactive” and the Potency [2] is reported as “inactive”.
In the case of `Oc1ccc(CCNCCCCCCNCCc2ccccc2)cc1O`, the activity, negative = cell killing [1, 5] is reported as -20.6%, the Potency ([1]; tumour line A) is reported as 17.8 µM (active) and the Potency (astro) is reported as “inactive”.
For `Cc1c(C)c2c(c(C)c1OC(=O)CCC(=O)OCCO)CC[C@@](C)(CCC[C@H](C)CCC[C@H](C)CCCC(C)C)O2`, the Potency (astro) was 12.6 µM (active).
For `CC(=O)Oc1ccc(C2(c3ccc(OC(C)=O)cc3)Oc3ccccc3NC2=O)cc1`, the activity, negative = cell killing [1, 5] was -28.4% and the Potency ([1]; tumour line A) was 22.4 µM (active).
For `CCOC(=O)c1ccc(NC(=O)CN2CCCCC2)cc1`, the Potency (Tov112D) was “inactive” and the Potency (astro) was “inactive”.
With `CC(NCCC(c1ccccc1)c1ccccc1)c1ccccc1` (centres undefined) the Potency (astro) was 25.1 µM (active).
In the case of `Nc1ccc(O)cc1`, the Potency (Tov112D) is reported as “inactive”, the Potency (astro) is reported as 35.5 µM (active) and the max response [3] is reported as 4.17%.
With `CCN(CC)CCNC(=O)c1ccc(NS(C)(=O)=O)cc1` the activity, negative = cell killing [1, 5] was -2.38%, the activity, negative = cell killing [1, 6] was -14.7% and the activity, negative = cell killing [1, 8] was -3.28%. For the same molecule, the Potency (astro) was “inactive”.
With `Nc1ccc2cc3ccc(N)cc3nc2c1` the Potency (Tov112D) was 28.2 µM (active) and the Potency (astro) was 10 µM (active).
In the case of `CCN(CC)CC(=O)OCC(=O)[C@@]1(O)CC[C@H]2[C@@H]3CCC4=CC(=O)CC[C@]4(C)[C@H]3[C@@H](O)C[C@@]21C`, the Potency (Tov112D) is reported as “inactive” and the Potency [2] is reported as “inactive”.
In the case of `Nc1cccc2c(N)cccc12`, the activity, negative = cell killing ([1]; at 99.2 µM (top of the series), tumour line C) is reported as -15.4%, the Potency ([1]; tumour line A) is reported as 15.8 µM (active) and the Potency (astro) is reported as “inactive”. The max response [3] was -7.42% and 6.55%.
In the case of `Cc1cc(OCCOCC[N+](C)(C)Cc2ccccc2)ccc1C(C)(C)CC(C)(C)C`, the Potency (astro) is reported as 15.8 µM (active).
With `CCCCCCCCCCCC[N+](C)(C)Cc1ccccc1` the Potency (Tov112D) was 25.1 µM (active), the Potency (astro) was 11.2 µM (active) and the max response [3] was 0.668%. For the same molecule, the outcome [4] was “inactive”.
With `C[C@H]1C[C@@H]2[C@H]([C@@H](O)C[C@@]3(C)[C@H]2CC[C@]3(O)C(=O)CO)[C@@]2(C)C=CC(=O)C=C12` the Potency (Tov112D) was “inactive” and the Potency [2] was “inactive”.
For `O=C1NC2CCCCN2C12CCN(CCCN1c3ccccc3CCc3ccc(Cl)cc31)CC2` (centres undefined), the Potency (astro) was 20 µM (active).
With `CCOC(=O)O[C@]1(C(=O)OCCl)CC[C@H]2[C@@H]3CCC4=CC(=O)C=C[C@]4(C)[C@H]3[C@@H](O)C[C@@]21C` the Potency (Tov112D) was “inactive” and the Potency [2] was “inactive”.
